# Data taken from ChEMBL document CHEMBL3988442, “University of Dundee, Small-Polar-MMV Screening Library” (2021).
# The whole screen tested about 48,000 compounds, of which about 13,000 (27%) showed an effect of 50% or more. This is one part of the list.
# System: Wolbachia pipientis
# Test: Anti-Wolbachia Cell-Based Screen
# Format: functional
# Parameters: scale not given: in the data most compounds retested in dose-response had high values
# Conditions: 5 µM
row,Structure (SMILES),Percent Effect [%]
1,CCn1ncc(S(=O)(=O)N[C@@H]2CC[C@@H](n3ccnc3C)[C@@H]2O)c1C,115.7
2,CN1CCN(Cc2ccccc2CNC(=O)c2cc(Br)ccc2F)CC1,-18.53
3,CC(C)c1nc2c(n1C)CCN(Cc1nc(-c3cccs3)no1)C2,-3.537
4,Cn1cc(CN2CCO[C@H]3C(Cn4cccn4)CC[C@@H]32)cn1 (stereo partly drawn),5.846
5,Cc1cc(C(=O)N2CCCC(n3ccnc3)C2)c(C)n1C1CC1 (stereo not drawn),137.5
6,Cc1ccc(N(CCC#N)C(=O)CN2CCCC2c2cccs2)cc1 (stereo not drawn),-26.13
7,Cc1nn(C)c(N(C)C)c1CNC1CCc2cc(F)ccc21.Cl (stereo not drawn),58.09
8,CC(C)C(=O)N1CCOC2(COCCN(c3ncccn3)C2)C1 (stereo not drawn),1.497
9,Cc1nc(NC2CCCC2)cc(C2CCN2c2ncccn2)n1 (stereo not drawn),84.97
10,Cc1ccc(OCC(=O)NCc2sccc2C)nc1,-2.294
11,Cc1ccc(CN(Cc2ncc[nH]2)C2CC(C)(C)NC(C)(C)C2)o1.O=C(O)CC(O)(CC(=O)O)C(=O)O,124
12,CC(=O)Nc1nc(C(=O)NC(C)c2ccc3c(c2)OCCO3)cs1 (stereo not drawn),7.281
13,CS(=O)(=O)N1CCOC2(CCCN(c3cnccn3)C2)C1.O=C(O)C(F)(F)F (stereo not drawn),-3.383
14,N#Cc1cccc(CN2CC3(CCCCN3c3cncnc3)CC2=O)c1.O=C(O)C(F)(F)F (stereo not drawn),-19.74
15,Cc1cc(=O)[nH]cc1C(=O)N1CCN(C)c2ccccc2C1,99.2
16,Cc1ncncc1-c1ccnc(N(C)C)n1,99.71
17,CC(C)CCS(=O)(=O)CC(=O)N1CCCC1c1cnn(C)c1 (stereo not drawn),5.656
18,CCS(=O)(=O)CC(C)NC(=O)N(C)Cc1cc(Cl)cn1C (stereo not drawn),-1.914
19,O=C1[C@@H]2CCN(Cc3ccc(F)cc3)C[C@@H]2OCCN1c1cccnc1,-21
20,CN(C)CCOCc1ncn2c1CN(c1ncc(F)cn1)CCC2.O=C(O)C(F)(F)F,-8.613
21,Cc1ccccc1-n1cc(-c2ccnc(NC(CO)C(C)C)n2)cn1 (stereo not drawn),-0.3825
22,COCCN1CCc2ncc(CNc3cc(N(C)C)ncn3)n2CC1,-5.126
23,CC1CCCCN1Cc1nc(Cc2ccccc2)no1 (stereo not drawn),-14.27
24,O=C(COC[C@@H]1CC[C@H]2[C@H](CCN2Cc2ccco2)O1)N1CCCC1,94.38
25,O=C(NCc1ccco1)Nc1ccc2nc(N3CCOCC3)oc2c1,-0.2531

row,Structure (SMILES),Percent Effect [%]
1,CSCC(=O)N1CCC(c2nccn2Cc2cscn2)CC1,-14.72
2,O=C(CN1CCCC1Cn1cncn1)Nc1cccnc1 (stereo not drawn),-2.58
3,CC(C)c1nsc(N2CCc3sccc3C2)n1,-3.315
4,CCn1cc(NC(=O)c2cccc(CN3C[C@@H](C)O[C@@H](C)C3)c2)nn1,90.95
5,O=C(C1CCCN(Cc2cccc(F)c2)C1)N1CCc2sccc2C1 (stereo not drawn),1.206
6,CCc1ncc(CN(C)C(=O)Nc2cccnc2N2CCCC2)s1,10.11
7,CCc1ncc(C(=O)N2CCN(Cc3ncccc3C)CC2)cn1,86.86
8,Cc1sc(CN)nc1-c1ccc(Cl)cc1Cl,-19.51
9,O=C(CCN1CCCCO1)N1CC[C@H](O)[C@@H](O)C1,-19.59
10,O=C(C[C@@H]1COC[C@H]2CN(Cc3ccc(F)cc3)C[C@@H]12)N1CCCCO1.O=C(O)C(F)(F)F,6.294
11,Cc1nc(Cn2c3c(ccc2=O)CCN(CC2CCC2)CC3)cs1.O=C(O)C(F)(F)F.O=C(O)C(F)(F)F,-14.62
12,CN1CCC(Cc2cc(N(C)C)ncn2)C1 (stereo not drawn),110.8
13,O=C(c1cccc(Cl)c1)N1CCCC(Nc2ccc(F)cc2)C1 (stereo not drawn),-14.25
14,CCc1cccc2cc(CNCCCN3CCOCC3)c(=O)[nH]c12,109.4
15,CN(C)S(=O)(=O)N1CCCC(c2nccn2Cc2cccnc2)C1 (stereo not drawn),-1.241
16,Cc1noc(-c2ccc(N3CCCC(C(N)=O)C3)nc2)n1 (stereo not drawn),-1.352
17,CCN(CC)C(=O)c1ccc(CNc2ncc(C#N)cc2Cl)cc1,2.172
18,Oc1cc(CN2CCC(O)(Cn3ccnc3)CC2)nc2c(Cl)cccc12,-8.472
19,COc1cccc2c1OCC(Cc1cc(C(N)=O)ccn1)C2 (stereo not drawn),86.97
20,Cc1cc(C)n(C2CCCN(C(=O)CN(C)C3CC3)C2)n1 (stereo not drawn),-13.37
21,CC(=O)NC1CCN(c2cc(-c3ccccc3)nc3c(C)c(C)nn23)C1 (stereo not drawn),-1.812
22,CN1CCN(C(=O)Cn2nc(C(F)(F)F)c(Br)c2C2CC2)CC1,120.3
23,Cc1ncc2c(n1)CCN(C(=O)Cc1c(C)noc1C)C2,-7.344
24,Cc1n[nH]c(C)c1CNCC(O)c1ccc(F)c(F)c1 (stereo not drawn),-7.93
25,CCC1CN(C(=O)c2ccccc2C#N)CCN1C(C)C (stereo not drawn),-3.955

row,Structure (SMILES),Percent Effect [%]
1,O=C(c1cncc(N2CCC3(CC2)NCCNC3=O)n1)N1CCCCC1,-23.93
2,CS(=O)(=O)CCC(=O)Nc1cc(F)ccc1OCC1CCCO1 (stereo not drawn),92.36
3,c1ccc(-c2nnc(CNCCn3cccn3)o2)cc1,-4.985
4,Cc1cc(C)c2c(OCC(=O)NC(C)C)nn(C)c2n1,-14.3
5,CCC(CC)c1cc(CNC(=O)N2CCCC(N(C)C)C2)on1 (stereo not drawn),-19.35
6,CC(=O)N1CCN(Cc2ccc(C)o2)CC2(CC(=O)N(C)C2)C1.O=C(O)C(F)(F)F (stereo not drawn),88.46
7,CCCC(C#N)NC(=O)CCCOc1cccc(F)c1 (stereo not drawn),-0.6223
8,CC(=O)N1CCCN(S(=O)(=O)c2cc3ccccc3o2)CC1,-15.12
9,O=C(c1csnn1)N1CCc2[nH]nc(COc3cccc(Cl)c3)c2C1,7.373
10,Nc1ccnc(CNc2cc(F)ccc2OCC2CCCO2)n1 (stereo not drawn),-8.979
11,COCC(O)CN(C)c1ccnc2cc(Br)ccc12 (stereo not drawn),92.3
12,O=C(O)C(F)(F)F.O=C(c1cccc(Cl)c1)N1CCCC2(CCCNC2)C1 (stereo not drawn),-4.426
13,COCCN(Cc1ccccc1)c1cc(C)ncn1,-9.961
14,COCC(=O)NCc1cc(=O)n2c(n1)CN(Cc1ccncc1)CCC2,99.24
15,Cc1cc(N2CCCN(C(=O)Cc3ccc(O)c(Cl)c3)CC2)ccn1,6.362
16,CCN(CC)C(CNCc1cc(F)cc(F)c1)c1ccco1 (stereo not drawn),4.253
17,Cc1cc(CN2CCOCS2(=O)=O)ccc1F,-11.48
18,CCN(CC)CCCNCC1CCOC(C)(C)C1 (stereo not drawn),90.59
19,NC(=O)c1cc2c(nc1-c1ccoc1)CCC2,-15.41
20,O=C(CCCOc1ccc(F)cc1F)N1CCCC(n2cccn2)C1 (stereo not drawn),132.9
21,CNc1cccc(C2CCCN(C(=O)c3cnccn3)C2)n1 (stereo not drawn),101.6
22,O=C(NCc1c(F)cccc1Cl)c1cc(CN2CCCC(O)C2)on1 (stereo not drawn),-0.1537
23,Cc1nccn1Cc1nnc(C2CCCN(Cc3cccnc3)C2)n1C (stereo not drawn),-3.702
24,COCCN(C)CCN1CC2(CCN(C3CCCNC3)CC2)OC1=O (stereo not drawn),-6.573
25,CC(CNS(N)(=O)=O)c1ccc(F)c(F)c1 (stereo not drawn),-14.37

row,Structure (SMILES),Percent Effect [%]
1,CC(C)c1nnc2n1CCN(C(=O)c1cn(-c3ccccc3)nn1)C2,113.1
2,CCc1cccc(N2CCC(NC(=O)c3ccc(=O)[nH]n3)CC2)c1,3.328
3,CCn1cc(-c2nn3c(C(C)C)nnc3s2)c(C)n1,106.3
4,C/N=C1/c2cc3cc(OC)ccc3n2CCN1Cc1ccccc1.Cl,86.74
5,COc1cc(C)nc(N2CCN(C(=O)CCn3cc(C)cn3)CC2)n1,-7.08
6,Cc1oncc1C(=O)N1CC[C@H]2[C@@H]1CCC(=O)N2c1cccnc1.O=C(O)C(F)(F)F,-37.57
7,CCc1nc(C2CCCN(C(=O)C(C)(C)NS(C)(=O)=O)C2)no1 (stereo not drawn),113.6
8,O=C1CCC(=O)N1CCN1CCN(c2cc(F)ccc2F)CC1,-16.23
9,COc1ccc(O[C@H]2COCCN(C(=O)c3ccno3)C2)cc1,-10.22
10,O=C(c1ccc2sccc2c1)N1CCC(C(=O)O)(n2cccn2)CC1,-6.348
11,CCCOC(=O)C(C)Sc1nnnn1C1CCOCC1 (stereo not drawn),-23.26
12,COc1cccc(-n2nnc(C(=O)N3CCN(C)CC3C)c2C)c1 (stereo not drawn),13.25
13,Cc1cccc(CN2C[C@@H]3OCCN(c4ccnc(N(C)C)n4)[C@@H]3C2)c1.O=C(O)C(F)(F)F,91.52
14,CC[C@@H]1N(Cc2ccc(C)s2)CCC[C@]12CCC(=O)N2C.O=C(O)C(F)(F)F,100.7
15,COc1ccnc(N2CCCN(C(=O)Cc3ccc(C)s3)CC2)n1,128.9
16,COC(=O)c1ccccc1C(=O)N(CCN(C)C)Cc1sccc1C,-10.61
17,O=C(O)c1cc(-c2ccn(CC3CC3)n2)n2ccccc12,0.5352
18,CC(C)C(=O)N1CCC12CCCN(C(=O)c1ccnnc1)C2 (stereo not drawn),-3.572
19,COCCCNC(=O)COc1ccccc1C(F)(F)F,10.69
20,O=C(NCc1nncn1C1CC1)C1(c2ccc(F)cc2)CCOCC1,7.233
21,CC(C)CC1(C(=O)NCCc2nncn2C2CC2)CCC1,-4.64
22,COC(=O)c1ccc(NC(C)c2ccc3c(c2)CC(=O)N3)nn1 (stereo not drawn),83.43
23,Cc1nc(Oc2ccccc2F)sc1C(=O)O,91.89
